Assay results: article PMC8384837, “Expanding the binding specificity for RNA recognition by a PUF domain”

Experiments:
Assay in all cases: yeast three-hybrid, YBZ-1, SC-Leu-His + 0.5 mM 3-AT, 4 days
Details in all cases: tags: N-Gal4 AD-HA kept; label: inside an RPR1-promoter hybrid RNA with tandem MS2 sites; ssRNA
PUM1 PUF domain R6-TFC = target: T1, PUM1 PUF domain R6-TFC (Homo sapiens, UniProt Q14671 828-1176, N1043T;Y1044F;Q1047C)
T1 sequence: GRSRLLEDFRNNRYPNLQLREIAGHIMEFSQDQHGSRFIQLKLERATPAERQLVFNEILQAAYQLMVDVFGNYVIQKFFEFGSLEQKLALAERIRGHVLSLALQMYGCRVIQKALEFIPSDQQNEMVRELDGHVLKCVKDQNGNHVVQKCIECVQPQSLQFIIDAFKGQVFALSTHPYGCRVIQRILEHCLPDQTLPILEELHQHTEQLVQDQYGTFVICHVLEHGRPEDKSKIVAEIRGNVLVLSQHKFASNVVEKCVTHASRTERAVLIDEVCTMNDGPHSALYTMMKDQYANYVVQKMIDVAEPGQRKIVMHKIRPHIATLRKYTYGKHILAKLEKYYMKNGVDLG
In short: (§1)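 Pumilio-1 PUF domain libraries, randomized at the three base-contacting residues of each repeat, were co-expressed with matching RNA elements from a centromeric plasmid in strain YBZ-1, which carries a LexA–MS2 coat fusion and a HIS3 reporter. Transformants grew for four days on SC-Leu (input) or on SC-Leu-His + 0.5 mM 3-AT (selection), and the repeat regions were PCR-amplified and Illumina-sequenced. The interaction score is the log change in variant frequency from input to selection. That logarithm is base 2, with a pseudocount of 1 where a variant was absent.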

PUM1 PUF domain R3-IYG = PUM1 PUF domain R3-IYG (Homo sapiens, UniProt Q14671 828-1176, C935I;R936Y;Q939G)
In short: as §1

PUM1 PUF domain R3-RMR = PUM1 PUF domain R3-RMR (Homo sapiens, UniProt Q14671 828-1176, C935R;R936M;Q939R)
PUM1 PUF domain R3-RMR, sequence (Q14671 828-1176 C935R/R936M/Q939R): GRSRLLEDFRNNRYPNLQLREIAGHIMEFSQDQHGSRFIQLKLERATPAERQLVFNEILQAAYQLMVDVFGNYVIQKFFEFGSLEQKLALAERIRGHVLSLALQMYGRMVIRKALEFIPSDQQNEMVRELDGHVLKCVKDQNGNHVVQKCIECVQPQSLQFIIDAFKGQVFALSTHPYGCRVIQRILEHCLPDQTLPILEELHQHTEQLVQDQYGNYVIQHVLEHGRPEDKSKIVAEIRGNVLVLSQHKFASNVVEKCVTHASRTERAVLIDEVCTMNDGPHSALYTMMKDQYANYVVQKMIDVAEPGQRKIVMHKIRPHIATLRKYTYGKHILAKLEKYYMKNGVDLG
In short: as §1

PUM1 PUF domain R3-LYV = PUM1 PUF domain R3-LYV (Homo sapiens, UniProt Q14671 828-1176, C935L;R936Y;Q939V)
PUM1 PUF domain R3-LYV, sequence (Q14671 828-1176 C935L/R936Y/Q939V): as the sequence (Q14671 828-1176 C935R/R936M/Q939R) above, with R108L, M109Y, R112V counted along it
In short: as §1

PUM1 PUF domain R5-KTS = PUM1 PUF domain R5-KTS (Homo sapiens, UniProt Q14671 828-1176, C1007K;R1008T;Q1011S)
PUM1 PUF domain R5-KTS, sequence (Q14671 828-1176 C1007K/R1008T/Q1011S): as the sequence (Q14671 828-1176 C935R/R936M/Q939R) above, with R108C, M109R, R112Q, C180K, R181T, Q184S counted along it
In short: as §1

PUM1 PUF domain R1-RAV = PUM1 PUF domain R1-RAV (Homo sapiens, UniProt Q14671 828-1176, S863R;R864A;Q867V)
PUM1 PUF domain R1-RAV, sequence (Q14671 828-1176 S863R/R864A/Q867V): as the sequence (Q14671 828-1176 C935R/R936M/Q939R) above, with S36R, R37A, Q40V, R108C, M109R, R112Q counted along it
In short: as §1

PUM1 PUF domain R1-GWR = PUM1 PUF domain R1-GWR (Homo sapiens, UniProt Q14671 828-1176, S863G;R864W;Q867R)
PUM1 PUF domain R1-GWR, sequence (Q14671 828-1176 S863G/R864W/Q867R): as the sequence (Q14671 828-1176 C935R/R936M/Q939R) above, with S36G, R37W, Q40R, R108C, M109R, R112Q counted along it
In short: as §1

PUM1 PUF domain R1-TIE = PUM1 PUF domain R1-TIE (Homo sapiens, UniProt Q14671 828-1176, S863T;R864I;Q867E)
In short: as §1

How did the binding signal (PUM1 PUF domain R6-TFC) turn out when “GGCUAGAACUAGUGGAUCCCCCGGCGCCCGGCGGCUCGAGCCCGGGUAAGUGAAAAUAGUCUGCAUGCCGCCGGGCGCCAUGCCUGCAGGUCGACUCUAGAAAACAUG” was run?
Its binding signal is 5.07 log2 enrichment (interaction score).

Which binding signal (PUM1 PUF domain R3-IYG) does the source give for “GGCUAGAACUAGUGGAUCCCCCGGCGCCCGGCGGCUCGAGCCCGGGUAAGUGUAACUAGUCUGCAUGCCGCCGGGCGCCAUGCCUGCAGGUCGACUCUAGAAAACAUG” here?
Its binding signal is 0.48 log2 enrichment (interaction score).

Which binding signal (PUM1 PUF domain R3-RMR) does the source give for “GGCUAGAACUAGUGGAUCCCCCGGCGCCCGGCGGCUCGAGCCCGGGUAAGUGUAAUUAGUCUGCAUGCCGCCGGGCGCCAUGCCUGCAGGUCGACUCUAGAAAACAUG” here?
The binding signal was 4.19 log2 enrichment (interaction score).

And the binding signal (PUM1 PUF domain R3-LYV)?
Its binding signal is 5.79 log2 enrichment (interaction score).

Which binding signal (PUM1 PUF domain R5-KTS) does the source give for “GGCUAGAACUAGUGGAUCCCCCGGCGCCCGGCGGCUCGAGCCCGGGUAAGUGUCAAUAGUCUGCAUGCCGCCGGGCGCCAUGCCUGCAGGUCGACUCUAGAAAACAUG” here?
Its binding signal is 2.89 log2 enrichment (interaction score).

What does the source list for “GGCUAGAACUAGUGGAUCCCCCGGCGCCCGGCGGCUCGAGCCCGGGUAAGUGUAAAUUGUCUGCAUGCCGCCGGGCGCCAUGCCUGCAGGUCGACUCUAGAAAACAUG”?
binding signal (PUM1 PUF domain R1-RAV): 2.63 log2 enrichment (interaction score); binding signal (PUM1 PUF domain R1-GWR): 4.28 log2 enrichment (interaction score); binding signal (PUM1 PUF domain R1-TIE): 4.28 log2 enrichment (interaction score)

With “GGCUAGAACUAGUGGAUCCCCCGGCGCCCGGCGGCUCGAGCCCGGGUAAGUGUAAAUCGUCUGCAUGCCGCCGGGCGCCAUGCCUGCAGGUCGACUCUAGAAAACAUG” as the sequence, how does the binding signal (PUM1 PUF domain R1-RAV) read?
The binding signal was 0.85 log2 enrichment (interaction score).

What about the binding signal (PUM1 PUF domain R1-GWR) of the same sequence?
The binding signal was 7.05 log2 enrichment (interaction score).
